# Experimental data taken from PubChem BioAssay AID1347087 (National Center for Advancing Translational Sciences (NCATS), 2019).
# Where “and” joins values, the source holds several entries; their conditions need not be identical. Identical values can stand only once. Inconclusive results are not listed. Calls of active or inactive are those of the source. Calls follow the shape of the full dose curve.
# Assay: qHTS for Inhibitors of the Functional Ribonucleoprotein Complex (vRNP) of Lassa (LASV) Arenavirus: LASV Confirmatory Screen - GLuc reporter signal
# Conditions: LASV minigenome vRNP, Gaussia luciferase reporter; series mostly up to 53.9 µM; activity, negative = inhibition: at the top concentration
SMILES,Potency,"activity, negative = inhibition"
Cc1cc2c(C(C)C)c(O)c(O)c(C=O)c2c(O)c1-c1c(C)cc2c(C(C)C)c(O)c(O)c(C=O)c2c1O,9.68 µM (active),
CCCCCC[C@H]1C(=O)O[C@H](C)[C@H](NC(=O)c2cccc(NC=O)c2O)C(=O)O[C@@H](C)[C@@H]1OC(=O)CC(C)C,0.0306 µM (active),
CC(O)C(O)[C@H]1CNc2nc(N)[nH]c(=O)c2N1 (stereo partly drawn),,11.1% (inactive)
CC(=O)[C@H]1CC[C@H]2[C@@H]3CCC4=CC(=O)CC[C@]4(C)[C@H]3CC[C@]12C,21.7 µM (active),
CC(C)(C)C1CCC(CC2=C(O)c3ccccc3C(=O)C2=O)CC1 (stereo not drawn),6.85 µM (active),
COc1ccc(Cc2nccc3cc(OC)c(OC)cc23)cc1OC,3.06 µM (active) and 3.85 µM (active),
O=C1Cc2cc(CCN3CCN(c4nsc5ccccc45)CC3)c(Cl)cc2N1,2.17 µM (active) and 3.43 µM (active),
Cc1ccc2c(c1)C1CN(C)CCC1N2 (stereo not drawn),,-9.24% [at 19.4 µM] (inactive)
O=C(CCCN1CCN(c2ccc(F)cc2)CC1)NC1c2ccccc2CSc2ccccc21 (stereo not drawn),,-7.57% (inactive)
O=C(Nc1ccc([N+](=O)[O-])cc1Cl)c1cc(Cl)ccc1O,0.968 µM (active),
COCCOC(=O)C1=C(C)NC(C)=C(C(=O)OC/C=C/c2ccccc2)C1c1cccc([N+](=O)[O-])c1 (stereo not drawn),27.3 µM (active),
O=C(Nc1ccccc1)c1cc([N+](=O)[O-])ccc1Cl,24.3 µM (active),
CCn1c(-c2nonc2N)nc2cnc(Oc3cccc(NC(=O)c4ccc(OCCN5CCOCC5)cc4)c3)cc21,2.73 µM (active),
